Screening data from PubChem.
Hits are enriched below; roughly 1.4% of the tested compounds scored in any of these assays.
Sa RN4220 lethal: S. aureus RN4220 growth inhibition; OD600, 16 h; 330,000 compounds, 0.33% hits; inhibition, % (test concentration not listed); AID 1259311; in the data active = inhibition above about 85%;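 also: plate controls were untreated cells for no effect and reference antibiotic for full effect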
BJeLR lethal: kills HRASV12-expressing BJeLR cells; 300,000 compounds, 0.17% hits; BJeLR (HRASV12) viability, CellTiter-Glo ATP luminescence, 48 h; inhibition, % (no concentration beside the values); AID 1554; in the data active = inhibition above about 50%; inconclusive = no clear call, values can overlap the other calls
PrP UTR inh: suppresses PrP 5' UTR mRNA reporter expression; cell-based PrP 5' UTR mRNA reporter, plate reader; inhibition, % (test concentration not listed); 340,000 compounds, 0.35% hits; AID 488862; in the data active = inhibition above about 52%; also: 0 = median of the neutral control wells
PfHsp40 rescue: compounds rescuing yeast from Plasmodium falciparum HSP40 toxicity; growth rescue, % at 12.5 µM; 340,000 compounds, 0.68% hits; S. cerevisiae expressing PfHsp40, growth rescue, ATP luminescence; in the data active = growth rescue above about 28%, passing the limit was not always enough; inconclusive = no clear call, values can overlap the other calls;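 also: yeast W303a lacking pdr1 and pdr3 grown in galactose medium; growth measured after three days at 30 °C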
Y pestis TopoI: Y. pestis Topo-I inhibition via cleavage products; Y. pestis Topo-I cleavage product accumulation, plate reader; activity, % at 10 µM; 360,000 compounds, 0.064% hits; in the data active = activity above about 50%, passing the limit was not always enough; inconclusive = no clear call, values can overlap the other calls
Sa ugtP lethal: kills S. aureus RN4220 lacking UgtP | growth inhibition, % (test concentration not listed) | S. aureus RN4220 ugtP deletion, OD600 growth, 16 h | 330,000 compounds, 0.54% hits | AID 1259309; in the data active = growth inhibition above about 68%;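 also: plate controls were untreated wells for no effect and antibiotic for full effect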
The depositor's hits bear a star; ? = inconclusive; nt = no result shown; ! = a repeat was not active.

SMILES	Sa RN4220 lethal	BJeLR lethal	PrP UTR inh	PfHsp40 rescue	Y pestis TopoI	Sa ugtP lethal
C[C@@H]1CC[C@H]2[C@@H](C)C(=O)O[C@@H]3O[C@@]4(C)CC[C@@H]1[C@]32OO4	4	-2	-18	104*	0	0
Cc1cccc(C2C3C(=O)N(Cc4ccccc4)C(=O)C3[C@]3(Cc4ccc(Cl)cc4)C(=O)N(c4cccc(Cl)c4)C(=O)N23)c1 (stereo partly drawn)	9	nt	nt	nt	nt	6
CC(C)(C)c1ccc(C(=O)NNC(=S)NC(=O)c2cccnc2)cc1	70	13	9	109*	-4	36
Nc1nc(-c2ccccc2)c(-c2ccccc2)s1	-1	-1	-20	-1	2	35
O=C1C(Cc2ccccc2)Nc2ncnc(N3CCOCC3)c2N1Cc1ccccc1 (stereo not drawn)	4	nt	-11	-1	2	1
O=C(CCNS(=O)(=O)c1ccc(Br)cc1)N1CCN(c2ccccc2O)CC1	2	-5	-12	3	15	-1
Cc1csc(C(C#N)C(=O)c2cc3ccccc3o2)n1 (stereo not drawn)	84*	6	-82	2	-11	79
Oc1ccc2ccccc2c1C=Nc1cc(C(F)(F)F)ccc1N1CCCC1	-5	-1	-9	-1	-5	95*
O=C(NNC(=O)C1CCC1)c1ccc(Cl)cc1	1	1	5	-2	6	-4
O=C(NC1CCN(Cc2ccccc2)CC1)c1ccc2c(c1)OCCCO2	2	-8	2	-1	70*	5
CC1(C(=O)N2CC3(CC(c4cccc([N+](=O)[O-])c4)=NO3)CC2C(=O)NCC(N)=O)CC1 (stereo not drawn)	5	nt	nt	nt	nt	2
COc1ccc(S(=O)(=O)N2c3ccc(F)cc3CCC2C)cc1 (stereo not drawn)	8	62*	50	6	-6	13
COc1ccc(C(=O)NNC2=C(C(=O)C(F)(F)F)CCC2)cc1	1	-7	-11	1	-3	97*
CC1CN(C(C)CO)C(=O)c2cccc(NC(=O)c3ccncc3)c2OC1CN(C)Cc1ccc(Cl)c(Cl)c1 (stereo not drawn)	8	nt	nt	nt	nt	8
COc1ccc2c(c1)S/C(=C\C(=O)c1ccncc1)N2C	nt	-4	-56	174*	1	nt
C=CCn1c(=O)c(C(=O)Nc2ccc(C)cn2)c(O)c2ccccc21	96*	-2	-30	1	0	100*
Cc1ccc(Oc2nnc(-c3ccccc3)c3ccccc23)cc1	-1	6	-24	6	8	90*
O=S(=O)(Nc1ccc(N=Nc2ccccc2)cc1)c1ccccc1	-10	4	-5	102*	1	-2
c1ccc(-c2onc(-c3ccco3)c2-c2ccc3[nH]ccc3c2)cc1	-31	-12	-18	-1	-14	85*
COc1cc(C=C2SC(=O)N(c3ccc(Cl)cc3)C2=O)cc([N+](=O)[O-])c1O	4	nt	nt	nt	nt	2
COc1ccc(-c2csc(NC(=O)c3ccccc3F)c2C(=O)O)cc1	13	-12	-23	310*	11	-4
CCn1nc(-c2cccs2)nc2c(=O)n(C)c(=O)nc1-2	99*	nt	-9	0	-7	100*
CC(C)(C)CN1C(=O)C(=O)NCC1Cc1ccc(O)cc1 (stereo not drawn)	97*!	nt	nt	nt	nt	98*!
COC(=O)c1cnc(NNC(=O)c2ccc([N+](=O)[O-])cc2)nc1C(F)(F)F	7	-1	-17	63*	-3	6
CC(C(=O)Nc1ccc(C(F)(F)F)cc1)N(C)CC(=O)N1CCN(Cc2ccccc2)CC1 (stereo not drawn)	4	nt	-4	0	21	6
SMILES	Sa RN4220 lethal	BJeLR lethal	PrP UTR inh	PfHsp40 rescue	Y pestis TopoI	Sa ugtP lethal
CN1CCN(NC(=O)Nc2cc(Cl)cc(Cl)c2)CC1	100*	0	-14	0	-6	97*
Cn1c(C(C#N)=C(O)CN2CCN(Cc3ccccc3)CC2)nc2ccccc21	3	nt	nt	nt	nt	-6
O=C(O)CSc1cccc[n+]1[O-]	5	-1	-13	0	-9	2
C=CCN=C1NN=C(c2cc(C)n(CCOC)c2C)CS1	6	20	46	0	3	2
CN(C)CCCN(C(=O)COc1ccc(Cl)cc1)c1nc2cc3c(cc2s1)OCCO3	-1	1	-35	1	-14	91*
CC(NC(=O)c1nc[nH]c1C(=O)NC(Cc1ccccc1)C(=O)OC(C)(C)C)c1ccccc1 (stereo not drawn)	0	nt	nt	nt	nt	-5
CCN1CC2C3C(=O)N(C)C(=O)C3[C@](CC)(C1=O)N2C(=O)c1ccccc1 (stereo partly drawn)	6	nt	nt	nt	nt	-3
COCc1cc(Sc2cccc(Cl)c2Cl)nc(-c2ccccc2)n1	-11	8	-12	-1	2	91*
C[n+]1ccc(/C=C/c2ccccc2O)c2ccccc21	5	2	-18	nt	-36	4
CCOC(=O)C1C2COc3ccc(Br)cc3C2N2C(=O)N(c3ccc(F)cc3)C(=O)[C@@]12C (stereo partly drawn)	1	nt	nt	nt	nt	-1
CC(=O)Oc1c(C)cc(Cl)cc1C(=O)Nc1ccc([N+](=O)[O-])cc1Cl	98*	nt	-102	5	8	96*
Nc1ccc2c(c1)C(=O)c1ccccc1-2	1	2	-51	1	-11	-3
CC(CCN1C(Nc2ccccc2)=NCC1C)c1ccccc1 (stereo not drawn)	4	nt	nt	nt	nt	-13
NS(=O)(=O)c1ccc(NC(=S)NC(=O)C2CCCCC2)cc1	5	nt	-20	-1	-12	89*
O=c1c2ccccc2nc(/C=C/c2ccc3c(c2)OCO3)n1-c1cccc(O)c1	96*	7	-15	1	7	93*
Oc1c(C(c2ccccc2)N2CCOCC2)ccc2ccccc12 (stereo not drawn)	25	nt	-13	5	-12	87*
O=C(C=Cc1cn(-c2ccccc2)nc1-c1ccc2c(c1)OCCO2)NCCO	5	nt	nt	nt	nt	-1
O=C(/C=C/c1ccco1)c1cccc([N+](=O)[O-])c1	13	nt	5	27*	-12	5
O=C(Cn1cncn1)NN=Cc1cc([N+](=O)[O-])ccc1O	88*	nt	nt	nt	nt	76
COC(=O)c1c(NC(=S)NNS(=O)(=O)c2ccc(OC)cc2OC)sc2c1CCCCCC2	-8	-1	-3	0	-4	92*
O=C(O)c1ccc(N/N=C/c2ccc(F)c(F)c2)cc1	nt	3	-53	147*	-1	nt
COc1ccc(-c2cc3nc(-c4ccccc4)cc(N4CCN(C(C)=O)CC4)n3n2)cc1	nt	nt	nt	nt	29	nt
